# Mdm2-MdmX inh: inhibitors of human Mdm2-MdmX association, primary screen, cell-based, luminescence, split luciferase, SaOS-2, uHTS; Protein Mdm4 (Homo sapiens) + E3 ubiquitin-protein ligase Mdm2 (Homo sapiens), …; SaOS-2 split-luciferase Mdm2/MdmX complementation; inhibition, % at 8 µM; 3% of 330,000 active;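 active = inhibition of at least 50% at 8 µM in the primary screen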
# Target sequence (O15151 whole entry, looked up): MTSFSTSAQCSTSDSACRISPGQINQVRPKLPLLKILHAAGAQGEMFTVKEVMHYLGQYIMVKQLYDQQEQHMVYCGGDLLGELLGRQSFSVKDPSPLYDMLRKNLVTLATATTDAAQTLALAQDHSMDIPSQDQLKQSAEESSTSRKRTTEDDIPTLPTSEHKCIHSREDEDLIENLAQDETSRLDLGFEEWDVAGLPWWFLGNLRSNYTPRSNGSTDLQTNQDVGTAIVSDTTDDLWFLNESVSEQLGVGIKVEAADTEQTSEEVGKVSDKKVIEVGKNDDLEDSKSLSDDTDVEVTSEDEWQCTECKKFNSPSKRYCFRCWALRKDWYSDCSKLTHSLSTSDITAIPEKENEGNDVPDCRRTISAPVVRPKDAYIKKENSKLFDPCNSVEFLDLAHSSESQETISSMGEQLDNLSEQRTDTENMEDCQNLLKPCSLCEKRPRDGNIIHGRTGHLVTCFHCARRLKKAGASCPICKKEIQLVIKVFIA
# Target sequence (Q00987 whole entry, looked up): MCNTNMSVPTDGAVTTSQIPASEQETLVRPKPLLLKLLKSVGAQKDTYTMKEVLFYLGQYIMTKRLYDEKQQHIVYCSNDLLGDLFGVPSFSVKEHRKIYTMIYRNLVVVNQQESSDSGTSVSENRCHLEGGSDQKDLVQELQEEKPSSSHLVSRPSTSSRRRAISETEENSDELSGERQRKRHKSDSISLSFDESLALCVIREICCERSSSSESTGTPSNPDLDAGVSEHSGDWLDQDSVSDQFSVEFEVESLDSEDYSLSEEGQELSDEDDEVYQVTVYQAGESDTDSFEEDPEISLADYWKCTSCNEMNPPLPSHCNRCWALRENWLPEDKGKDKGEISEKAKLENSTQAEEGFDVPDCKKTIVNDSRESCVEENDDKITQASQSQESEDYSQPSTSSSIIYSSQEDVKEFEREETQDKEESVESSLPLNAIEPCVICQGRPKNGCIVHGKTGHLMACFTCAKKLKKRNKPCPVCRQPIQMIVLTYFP
# tim23-1 inh: growth inhibitors of tim23-1 mutant yeast, primary screen, luminescence, uHTS; 1.3% of 330,000 active; S. cerevisiae tim23-1 growth, BacTiter-Glo luminescence, 24 h; inhibition, % at 20 µM;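 active = growth inhibition of the mutant yeast at or above 50%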;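 also: temperature-sensitive mutant grown at 25 °C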
# TIM10 inh: growth inhibitors of isogenic TIM10 control yeast, primary screen, counter-screen for tim10-1 yeast inhibitor project, luminescence, uHTS. S. cerevisiae TIM10 strain growth, BacTiter-Glo luminescence, 24 h. inhibition, % at 10 µM. 1.4% of 330,000 active;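 active = inhibition of 40% or more at the single tested concentration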;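 also: wild-type TIM10 isogenic control strain grown at permissive 25 °C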
# MPTP inh: mitochondrial permeability transition pore inhibitors, primary screen, biochemical, isolated mouse mitochondria, absorbance. Ca2+ swelling absorbance, 30 min. inhibition, % at 10 µM. 1.4% of 360,000 active. AID 602449, 2012;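 active = inhibition of 50% or more, scaled per plate between neutral and stimulator controls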
# tim10-1 inh: growth inhibitors of tim10-1 mutant yeast, primary screen, luminescence, uHTS; S. cerevisiae tim10-1 ts strain growth, BacTiter-Glo, 24 h; inhibition, % at 20 µM; 2.2% of 330,000 active;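 active = inhibition of at least 40%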;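 also: mutant grown at 25 °C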
# Mdm2-MdmX conf: Mdm2-MdmX complex disruptors, retested hits, confirmation, luminescence, single concentration; shares compounds with Mdm2-MdmX inh; Mdm2-MdmX binding, luminescent assay; inhibition, % at 8 µM; 55% of 10,000 active; AID 489028, 2010; in the data active = inhibition above about 40%
# FLuc counter: full-length luciferase signal inhibition, confirmation, counter-screen for Mdm2/MdmX interaction inhibitor project, cell-based, single concentration, SaOS-2; shares compounds with Mdm2-MdmX inh; SaOS-2 full-length luciferase counterscreen, luminescence; inhibition, % at 8 µM; 77% of 6,200 active; AID 504607, 2011;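 active = mean inhibition at 8 µM reaching about 37%, which flags the compound as non-specific, limit read from the data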;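 also: p53-null SaOS-2 cells with luciferase driven by a doxycycline-inducible promoter; compound on cells about two nights before reading with doxycycline added after day one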
# Numbers stand for hits; n = inactive; x = no result given. A selection: hits, their analogues and other compounds. The true share with any hit is near 6.3%.
SMILES,Mdm2-MdmX inh,tim23-1 inh,TIM10 inh,MPTP inh,tim10-1 inh,Mdm2-MdmX conf,FLuc counter
COC(=O)[C@]12CCCCC=C1N(Cc1ccco1)C(=O)[C@H](CC(=O)N1CCOCC1)C2,x,x,x,n,x,x,x
CCOc1cc(/C=N/N=C(\N)c2nonc2N)cc(Br)c1OCc1cccc2ccccc12,69,n,n,n,n,59,n
O=C(NCC1CCCO1)c1ccc2c(=O)n(Cc3cccc(Br)c3)c(=S)[nH]c2c1 (centres undefined),58.1,n,n,n,n,n,x
Cc1cccc(NC(=O)CSc2nc3ccccc3nc2N2CCCCC2)c1,96,n,n,n,n,44,102
CCOc1ccc(/C=C2\SC(=O)N(CCNC(=O)C3COc4ccccc4O3)C2=O)cc1OC (centres undefined),n,n,n,n,n,x,x
O=C(NCc1cccc(C(F)(F)F)c1)c1csc([C@H]2C[C@H](O)[C@@H](CO)O2)n1,x,x,x,n,x,x,x
Cc1cc(=O)n2[nH]c(=O)c(N=Nc3ccccc3)c2[nH]1,n,n,n,n,n,x,x
COCCCN1C(=O)C(CC(=O)NCc2cccc3ccccc23)CC(C(=O)N(C(C)C)C(C)C)=C1C (centres undefined),x,x,x,n,x,x,x
CCN1/C(=C/c2cccc[n+]2C)Sc2ccc(OC)cc21,74,n,n,n,n,48,78
Cc1ccc(C(=O)c2cc([N+](=O)[O-])ccc2N2CCOCC2)cc1C,51,n,n,n,n,61,60
N#Cc1ccccc1CSc1ccc(-c2nc3ccccc3[nH]2)cn1,n,n,n,n,n,x,x
CC(C)C(=O)Nc1ccc2c(c1)nc1n2CCSC1,n,n,n,n,n,x,x
CCOc1ccc(/C=C/C(O)=C2/C(=O)N(C)C3(C)CC2c2ccccc2O3)cc1OC (centres undefined),67,n,n,n,n,69,41
N=c1c(S(=O)(=O)c2ccc(Cl)cc2)cc2c(=O)n3ccccc3nc2n1CCc1ccccc1,63,n,n,n,n,n,n
C=CCOC(=O)Nc1nc(CCNC(=O)OC(C)(C)C)c(C(=O)O)s1,x,x,x,n,x,x,x
COc1ccc(/C=N/n2cnc3c([nH]c4ccc(F)cc43)c2=O)cc1CN1CCCC1,100,n,n,n,n,57,51
COc1cc(NC(=S)NC(C)(C)C)c(OC)cc1Cl,n,n,n,n,n,x,x
Cc1ccc(S(=O)(=O)N(C)C[C@H]2OCCCC[C@@H](C)Oc3ccc(NC(=O)Cc4ccccc4)cc3C(=O)N([C@H](C)CO)C[C@@H]2C)cc1,x,x,x,n,x,x,x
O=C(Nc1ccc(Cl)c(-c2nc3ccccc3[nH]2)c1)c1ccc2c(c1)OCO2,n,n,n,n,n,x,x
CC[C@@]1(C(=O)OC)N[C@H](CN(C)C(=O)Nc2ccc(C(F)(F)F)cc2)[C@@H]2C(=O)N(Cc3ccccc3)C(=O)[C@@H]21,84,n,n,n,n,81,n
O=C(O)CCCCCn1c(SCC(=O)c2ccc(O)c(O)c2)nc2ccsc2c1=O,n,n,n,n,n,x,x
Cc1[nH]c2ccc(F)cc2c1CCN(Cc1cccnc1)C(=S)Nc1cccc(F)c1,n,n,n,n,n,x,x
O=c1[nH]c(=O)n(Cc2ccco2)c2c1C(C(F)(F)F)(C(F)(F)F)N=C(CCc1ccccc1)N2,51,n,n,n,n,n,65
Cc1cccc(NC2=Nc3ccccc3N3C2=Nc2c(c(C)nn2-c2ccccc2)C3c2ccc(O)c(O)c2)c1 (centres undefined),78,n,n,n,n,n,50
Cc1ccc(C(=O)Nc2cc3ccccc3oc2=O)cc1,89,n,n,n,n,85,n
SMILES,Mdm2-MdmX inh,tim23-1 inh,TIM10 inh,MPTP inh,tim10-1 inh,Mdm2-MdmX conf,FLuc counter
CC(CCc1ccc(O)cc1)NCCC(c1ccccc1)c1ccccc1 (centres undefined),51.3,n,n,n,n,n,x
Cc1cccc(C)c1NC(=O)C1(C)CN(S(C)(=O)=O)CC(=O)N1CCCn1ccnc1 (centres undefined),x,x,x,n,x,x,x
CC(C)Cc1nc2oc3c(NCC(C)O)ncnc3c2c2c1CCCC2 (centres undefined),n,n,n,n,n,x,x
COc1ccc(C2CC(c3cccs3)=NN2C(=O)CCl)cc1OC (centres undefined),98.9,n,n,n,n,99.6,49.3
CSc1c(CC(=O)Nc2ccccc2C(F)(F)F)n(Cc2ccccc2)c2ccccc12,74,n,n,n,n,n,107
COc1ccc(C(=O)Nc2ccccc2C(=O)NC(C(=O)NCc2ccco2)C(C)C)cc1 (centres undefined),74,n,n,n,n,n,x
C=CCC[C@@H](Cc1ccc(F)cc1)C(=O)OC[C@H](Cc1c[nH]c2ccccc12)NC(=O)[C@H](CC=C)CC(=O)NCCO,54,n,n,n,n,n,x
O=C1c2ccccc2NC(c2ccc(Cl)cc2Cl)N1O (centres undefined),65,n,n,n,n,46,n
CCOC(=O)[C@]12CCC=C1N(Cc1ccco1)C(=O)[C@H](CC(=O)N1CCN(C(=O)c3ccco3)CC1)C2,x,x,x,n,x,x,x
Cc1cn([C@H]2C[C@H](O)[C@@H](CCC(=O)NCC3CCCO3)O2)c(=O)[nH]c1=O (some centres undefined),x,x,x,n,x,x,x
COCCNC(=O)CSc1nc2cc(OC)c(OC)cc2c(=O)n1CCC1=CCCCC1,x,x,x,n,x,x,x
CCCNC(=O)C1(C)CCN(C(=O)c2ccc(OC(F)F)cc2)C1 (centres undefined),x,x,x,n,x,x,x
COc1ccc(-c2ccc(C(=O)Nc3ccc4c(c3)OCO4)c3occc23)c(C)c1,x,x,x,n,x,x,x
CC12CNCC(C)(CN(C(c3ccccc3)c3ccccc3)C1)C2,96,n,n,n,n,47,63
Cc1ccc(NC(=O)CSc2nc3ccccc3c(=O)n2CCCN2CCCCC2)cc1Cl,99.8,n,n,n,n,77.8,54.7
O=[N+]([O-])c1ccc(S(=O)(=O)Nc2ccncc2)cc1,50.3,n,n,n,n,n,x
C[C@@H]1CN([C@H](C)CO)C(=O)CCCn2cc(nn2)CO[C@H]1CN(C)C(=O)Nc1ccc(C(C)(C)C)cc1,x,x,x,n,x,x,x
Cc1c(Cl)cccc1NC(=O)CCC(=O)N/N=C/c1ccc[nH]1,55,n,n,n,n,41,42
NC(c1cccc(F)c1)c1nc(-c2ccc(Cl)cc2)cs1 (centres undefined),x,x,x,n,x,x,x
CCOC(=O)c1c(NC(=O)C2COc3ccccc3O2)sc2c1CC(C)(C)NC2(C)C (centres undefined),84,n,n,n,n,52,61
CC(O)CC(=O)OC[C@]12CC[C@H]3[C@@](C)(CC[C@H]4C(C)(C)CCC[C@]34C)[C@@H]1CC(C1=CC(=O)OC1O)O2 (some centres undefined),x,x,x,n,x,x,x
COc1ccc(-c2nn(-c3ccccc3)cc2/C=N/NC(=O)c2ccc3c(c2)OCO3)cc1,n,n,n,x,n,x,x
O=C(NC1CCCC1)C1c2ccccc2OCC(=O)N1Cc1ccc2c(c1)OCO2 (centres undefined),x,x,x,n,x,x,x
C=CC[C@H](CC(=O)N[C@H](CO)Cc1ccccc1)C(=O)N[C@H](COC(=O)[C@@H](CC=C)Cc1ccc(F)cc1)Cc1c[nH]c2ccccc12,x,x,x,n,x,x,x
